# Assay results: PubChem BioAssay (NCI)
# This is part of a sample that, as a whole, favours compounds with a hit. Of some 79,000 tested, about 15% had one in any assay. Unmarked numbers belong to inactive results. Active and inactive are the calls of the source. Cut-off read from the data, not from the text of the source: active = growth inhibition above about 70%; inactive = the rest.
# Columns and labels:
# [1] = NCI Yeast Anticancer Drug Screen. Data for the rad50 strain (AID 155);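 note: 0% = growth of vehicle-only cultures of the same strain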; settings: S. cerevisiae rad50 strain growth inhibition, hits give high values
# Procedure, shortened: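 Readout: growth inhibition relative to vehicle-treated cultures. Compound exposure was carried out in a genetically defined yeast strain deficient in DNA damage repair.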
# [2] = NCI Yeast Anticancer Drug Screen. Data for the mec2-1 strain (AID 157); settings: S. cerevisiae mec2-1 strain, hits give high values
# Procedure, shortened: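 mec2-1 yeast strain, carrying an alteration in DNA damage repair or cell cycle control, was exposed to compounds; growth inhibition was measured relative to vehicle-treated controls.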
# [3] = NCI Yeast Anticancer Drug Screen. Data for the sgs1 mgt1 strain (AID 161);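 note: 0% = growth of cultures given vehicle only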; settings: S. cerevisiae sgs1 mgt1 strain, hits give high values
# Procedure, shortened: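 Yeast cells carrying a defined DNA-repair defect were exposed to test compounds. Growth inhibition was measured relative to vehicle-treated controls.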
# [4] = NCI Yeast Anticancer Drug Screen. Data for the cln2 rad14 strain (AID 165);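 note: 0% = growth equal to vehicle treated cultures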; settings: S. cerevisiae cln2 rad14 strain, hits give high values
# Procedure, shortened: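 Yeast carrying cln2 and rad14 alterations (cell cycle control and DNA damage repair) were exposed to compounds. Growth inhibition was measured against vehicle-treated controls.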
# [5] = NCI Yeast Anticancer Drug Screen. Data for the bub3 strain (AID 167); settings: S. cerevisiae bub3 mutant strain, hits give high values
# Procedure, shortened: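 Readout: yeast growth inhibition, expressed relative to vehicle-only wells. The test organism is a mutant strain from a panel with lesions in DNA repair or checkpoint genes.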
# [6] = NCI Yeast Anticancer Drug Screen. Data for the mlh1 rad18 strain (AID 175); settings: S. cerevisiae mlh1 rad18 strain growth inhibition, hits give high values
# Procedure, shortened: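 Growth inhibition of the yeast strain was measured after compound exposure and expressed relative to vehicle-treated controls. The strain carries defined defects in DNA damage repair.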
# [7] = at 5.0 µM (retest, dose inferred, filed as 0.5)
# [8] = at 50.0 µM (retest, dose inferred, filed as 5.0)
SMILES,"growth inhibition [1, 7]","growth inhibition [1, 8]",growth inhibition ([1]; at 50.0 µM),"growth inhibition [2, 7]","growth inhibition [2, 8]",growth inhibition ([2]; at 50.0 µM),"growth inhibition [3, 7]","growth inhibition [3, 8]",growth inhibition ([3]; at 50.0 µM),"growth inhibition [4, 7]","growth inhibition [4, 8]",growth inhibition ([4]; at 50.0 µM),"growth inhibition [5, 7]","growth inhibition [5, 8]",growth inhibition ([5]; at 50.0 µM),"growth inhibition [6, 7]","growth inhibition [6, 8]",growth inhibition ([6]; at 50.0 µM)
Clc1ccc(Cc2nc3ccccc3s2)c(Cl)c1,39%,98% (active),90.8% (active),36%,99% (active),93.3% (active),43%,99% (active),94.1% (active),34%,89% (active),91.5% (active),43%,98% (active),92.5% (active),57%,99% (active),92.5% (active)
c1ccc2c(c1)ccc1c2ccc2sc3ccccc3[n+]21,71% (active),94% (active),92.3% (active),53%,96% (active),53.9%,59%,93% (active),91.2% (active),62%,92% (active),69.8%,54%,92% (active),73.5% (active),75% (active),96% (active),91.3% (active)
O=C1NC(c2ccccc2)(c2cccs2)C(=O)N1C1c2ccccc2Oc2ccccc21 (stereo not given),0%,87% (active),90.3% (active),-11%,92% (active),84.7% (active),-18%,92% (active),91% (active),-7%,84% (active),84.2% (active),-5%,91% (active),86.8% (active),21%,87% (active),87.4% (active)
N#C/C(=C1C=C/C(=N/O)c2ccccc2/1)c1ccc(Cl)cc1,11%,17%,56%,-6%,26%,77.3% (active),1%,1%,60.8%,-1%,6%,41.1%,-4%,61%,34.5%,-9%,28%,72.6% (active)
CCCCCCCCCCCCCCCC[NH][Ge]([NH]CCCCCCCCCCCCCCCC)([NH]CCCCCCCCCCCCCCCC)[NH]CCCCCCCCCCCCCCCC,98% (active),96% (active),87.4% (active),99% (active),97% (active),91.5% (active),99% (active),96% (active),90.2% (active),99% (active),96% (active),89.2% (active),99% (active),97% (active),87.2% (active),98% (active),95% (active),87.2% (active)
O=C1c2ccccc2S(=O)(=O)CC1Br (stereo not given),-7%,96% (active),99.2% (active),-21%,85% (active),99.7% (active),13%,98% (active),99.3% (active),6%,58%,99.3% (active),-4%,89% (active),99.4% (active),30%,98% (active),99.2% (active)
CCOC(=O)c1ccc(-c2cccs2)n1C,-14%,6%,65.9%,-1%,-6%,43.8%,-12%,-3%,61.9%,28%,0%,23.4%,-12%,1%,67.8%,-9%,-1%,43.2%
C1C[OH+]CC[OH+]CCNCC[OH+]CC[OH+]CCN1.[Cl-].[Pt+4],34%,34%,86.8% (active),34%,34%,87.4% (active),29%,29%,84.8% (active),29%,29%,87.1% (active),10%,10%,86.2% (active),43%,43%,84.2% (active)
CCCC/C(=N/Nc1ccc([N+](=O)[O-])cc1)C(=O)O,14%,97% (active),71.5% (active),8%,95% (active),24.3%,14%,97% (active),75% (active),-3%,60%,24.5%,18%,98% (active),82% (active),21%,98% (active),57.4%
CCOc1ccc(C(=O)CCN2CCOCC2)cc1,8%,40%,77.5% (active),14%,27%,42.1%,20%,53%,57%,15%,59%,52.9%,14%,46%,46%,6%,35%,55.3%
